Results filed as inconclusive are left out. The source made the active and inactive calls. Calls follow the shape of the dose curve; as a rule, active = well fitted curve in the direction sought with a large enough effect; inconclusive = small, poorly fitted or top-dose-only effect, or another doubt; inactive = no such curve, though single readings can be large; an effect the other way counts as inactive or inconclusive.
How the values were obtained:
[1] = system: PA-1; assay: Primary qHTS to identify gynecologic anti-cancer compounds using libraries of approved drugs and bioactive compounds (AID 1345084); details: Gynecologic cancer cell panel viability, ATPlite luminescence, 48 h; series mostly up to 57.5 µM; also: nearly all actives have a fitted effect of over 55% in size
Procedure, shortened: (§1)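 Cytotoxicity screen measuring ATP content by luciferase luminescence. Each compound is applied at five concentrations for 48 h at 37 C with 5% CO2.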

[2] = system: SKOV3; assay: as above; details: Gynecologic cancer cell panel viability, ATPlite luminescence, 48 h; series mostly up to 57.5 µM
Procedure, shortened: as §1

[3] = system: Tov112D; assay: as above; details: Gynecologic cancer cell panel viability, ATPlite luminescence, 48 h; series mostly up to 57.5 µM
Procedure, shortened: as §1

[4] = system: Tov-21-G; assay: as above; details: Gynecologic cancer cell panel viability, ATPlite luminescence, 48 h; series mostly up to 57.5 µM
Procedure, shortened: as §1

[5] = qHTS assay to identify inhibitors of the type 1 interferon - major histocompatibility complex class I in skeletal muscle: Counter screen cell viability and HiBit confirmation (AID 1347412); details: iHSKM muscle cells + IFN-b, HiBiT or CellTiter-Glo, 24 h; for activity change, negative = inhibition: Viability, at 45.9 µM (top of the series); for Potency: HiBiT; as to all read-outs here: nearly all actives have a fitted effect of over 60% in size
Procedure, shortened: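 Luminescence read-out: Nano-Glo HiBiT lytic signal from C-terminally HiBiT-tagged HLA-B in CRISPR-edited human myoblasts, plus CellTiter Glo ATP as viability counter screen. IFN-beta 4.0 ng/ml; 24 hrs treatment at 37 C, 5% CO2.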

[6] = Drug repurposing screens with cells derived from glioblastoma tumor samples (AID 1345199); details: GBM patient neurospheres viability, ATP luminescence, 48 h; also: nearly all actives have a fitted effect of over 40% in size
Procedure, shortened: (§2)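 Four patient lines of CD133+ GBM neurospheres were screened at several concentrations; hits were retested in those lines plus three slower-growing GBM lines, using 48-hour treatment and ATP-based viability.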

[7] = system: astro; assay: as above; details: viability, ATP luminescence, 48 h; series mostly up to 45.9 µM
Procedure, shortened: as §2

[8] = at 45.9 µM (top of the series), tumour line B
[9] = at 45.9 µM (top of the series), tumour line D
[10] = at 46.1 µM (top of the series), tumour line C
% is scaled to controls: 0 for no effect and ±100 for the full control effect; potency is read from the fitted curve at half-maximal effect.

C=C1C(=O)O[C@@H]2C[C@@]3(C)C[C@@H](O)C[C@H](C)C3=C[C@H]12
inactive: Potency [1] | Potency [2] | Potency [3]

Cn1sc(=O)n(Cc2ccccc2)c1=O
inactive: Potency [1] | Potency [2] | Potency [3]

CC(C)c1c(O)ccc2c1CC[C@H]1C(C)(C)CCC[C@]21C
inactive: Potency [1] | Potency [2] | Potency [4] | Potency [3]

O=C1NC(=O)C(c2cnc3ccccn23)=C1c1cn2c3c(cc(F)cc13)CN(C(=O)N1CCCCC1)CC2
inactive: Potency [2] | Potency [4] | Potency [3] | activity change, negative = inhibition [5] -0.987%
active: Potency [1] 17.8 µM

COc1ccc2[nH]c(=O)c3c(c2c1)OC(C)(C)C=C3
inactive: Potency [1] | Potency [2] | Potency [4] | Potency [3]

COc1ccnc(CS(=O)c2nc3cc(OC(F)F)ccc3[nH]2)c1OC (configuration not stated)
active: Potency ([6]; tumour line A) 28.2 µM
inactive: Potency [1] | Potency [2] | Potency [4] | Potency [3] | activity, negative = cell killing [6, 8] -14.8% | activity, negative = cell killing [6, 9] -24.9% | activity, negative = cell killing [6, 10] -12.9% | Potency [7]

COc1ccc(C(=O)Nc2c(Cl)cncc2Cl)cc1OC1CCCC1
inactive: Potency [1] | Potency [2] | Potency [4] | Potency [3]

COc1ccc(N2CCN(C(=O)c3cc4c(s3)-c3ccccc3S(=O)(=O)C4)CC2)cc1
inactive: Potency [1] | Potency [2] | Potency [4] | Potency [3]

C=CC(=O)Nc1cccc(Nc2nc(Nc3ccc(OCCOC)cc3)ncc2F)c1
active: Potency [1] 10 µM | Potency [2] 2.82 µM | Potency [3] 4.47 µM

COc1cc2c(cc1OC(C)C)[C@H](c1ccc(Cl)cc1)N(c1ccc(N(C)CC3CCC(N4CCN(C)C(=O)C4)CC3)cc1)C(=O)C2 (some centres not stated)
inactive: Potency [2] | Potency [3]
active: Potency [1] 11.2 µM

C=C1C(=O)O[C@@H]2C[C@H](C)[C@@H]3CC(=O)[C@H](O)[C@@]3(C)C[C@H]12
active: Potency [1] 25.1 µM
inactive: Potency [2] | Potency [3]

Cc1c[nH]c2ncnc(N3CCC(CN)(C(=O)Nc4cccc(OC(=O)N(C)C)c4)CC3)c12
active: Potency [2] 22.4 µM
inactive: Potency [1] | Potency [3]

CCC[C@@]1(CCc2ccccc2)CC(O)=C([C@H](CC)c2cccc(NS(=O)(=O)c3ccc(C(F)(F)F)cn3)c2)C(=O)O1
inactive: Potency [1] | Potency [2] | Potency [4] | Potency [3] | activity, negative = cell killing [6, 8] -17% | activity, negative = cell killing [6, 9] -1.26% | activity, negative = cell killing [6, 10] -12.2%

O=C(Nc1ccc2[nH]nc(-c3ccncc3)c2c1)[C@@H]1CCN(CC(=O)N2CCN(c3ccc(-c4ncccn4)cc3)CC2)C1
inactive: Potency [1] | Potency [2] | Potency [3]

C=C(C(=O)O[C@H]1C/C(C)=C/CC/C(CO)=C/[C@H]2OC(=O)C(=C)[C@H]12)C(O)CO (some centres not stated)
inactive: Potency [1] | Potency [2] | Potency [3]

COC(C)(C)CCn1nc(Nc2c(C)cccc2C)c2cnc(Nc3ccc(OCCN4CCCC4)c(F)c3)nc21
inactive: Potency [3]
active: Potency [1] 2.82 µM | Potency [2] 15.8 µM | Potency [4] 1.78 µM | Potency [5] 15.7 µM

O=C(Nc1ccc(C(F)(F)F)cn1)N1CCN(c2ncccc2C(F)(F)F)CC1
inactive: Potency [1] | Potency [2] | Potency [4] | Potency [3]

CC1(C)CN(C(=O)c2ccc(-c3cccc4nc(NC(=O)C5CC5)nn34)cc2)C1
active: Potency [5] 7.87 µM
inactive: Potency [1] | Potency [2] | Potency [4] | Potency [3] | activity change, negative = inhibition [5] 3.01%

O=C(NCC(=O)N1CCCC1)Nc1ccc2cnccc2c1
inactive: Potency [1] | Potency [2] | Potency [4] | Potency [3]

Cn1ncc2cc(-c3cnc(N)c(Cl)c3N3CCC4(CCNC4=O)CC3)ccc21
inactive: Potency [1] | Potency [2] | Potency [4] | Potency [3] | activity change, negative = inhibition [5] 5.32%

C=CCC1=C[C@]2(OC)[C@H](C)[C@@H](c3ccc4c(c3)OCO4)O[C@]2(OC)CC1=O
inactive: Potency [1] | Potency [2] | Potency [4] | Potency [3]

CN1CC[C@@H](c2c(O)cc(O)c3c(=O)cc(-c4ccc(C(F)(F)F)cc4Cl)oc23)[C@@H]1CO
inactive: Potency [1] | Potency [2] | Potency [4] | Potency [3]

CC(/C=C/C(=O)NO)=C\[C@@H](C)C(=O)c1ccc(N(C)C)cc1
inactive: activity change, negative = inhibition [5] -7.11%
active: Potency [1] 1 µM | Potency [2] 1.58 µM | Potency [4] 3.55 µM | Potency [3] 1.78 µM | Potency [5] 1.76 µM

C=C1C(=O)OC2C1CCC1(C)C(O)CC=C(C)C21 (configuration not stated)
inactive: Potency [1] | Potency [2] | Potency [3]

C1=C/COCc2cc(ccc2OCCN2CCCC2)Nc2nccc(n2)-c2cccc(c2)COC/1
active: Potency [1] 2.82 µM | Potency [2] 8.91 µM | Potency [4] 10 µM | Potency [3] 11.2 µM | Potency [5] 3.52 µM

Source: PubChem BioAssay (NCATS)
